Conditions in all cases: 20 µM
The subject of one test is P. vulgatus RND KO. As to the kind of experiment: growth AUC normalised to DMSO control (median) (fraction of control); higher = less growth inhibition, active = hit call of the paper. In a few lines:
(§1)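 For normalised area under the curve, growth curves were truncated at entry into stationary phase, integrated by the trapezoidal rule and divided against vehicle wells on the same plate. The curves came from strains passaged twice overnight without oxygen and then grown in mGAM in 96-well plates at a starting OD578 of 0.01. Each well held an approved-drug library compound at 20 μM with 1% DMSO, and OD578 was read hourly for 24 h in an anaerobic incubator. Values are medians of three biological replicates.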

In a further test the test system is P. vulgatus WT. The test is described as above. In a few lines: as §1
The subject of test [1] is S. enterica typhimurium WT. The test is described as above. The essentials: as §1
In test [2] the test system is S. enterica typhimurium tolC KO. Described as above. The essentials:
as §1

In test [3] the test system is Haemophilus parainfluenzae. Put plainly: growth AUC normalised to DMSO control (fraction of control); higher = less growth inhibition, active = hit call of the paper. In a few lines:
(§2)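 After two anaerobic passages, pathogens were added at a starting OD578 of 0.01 to pre-reduced mGAM plates holding compound at 20 μM with 1% DMSO; hemin and NAD were supplemented for Haemophilus parainfluenzae. Sealed with breathable membranes, plates were read at OD578 hourly for 24 h, in three biological replicates. The trapezoidal rule, applied up to the exponential-to-stationary transition, gave the growth-curve AUC, which was normalised to DMSO controls on the same plate.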

Test [4] deals with Salmonella enterica typhimurium. The description is as above. The essentials:
as §2

Another test has as its system Shigella flexneri. The description is as above. The essentials:
as §2

In a further test the test system is Vibrio cholerae. Described as above. In a few lines:
as §2

For test [5], the system named is Yersinia pseudotuberculosis. Described as above. In a few lines:
as §2

Structures can show the parent of a compound that is named as a salt. Unmarked numbers belong to inactive results.
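Wherever growth AUC normalised to DMSO control (median) is given: active when median AUC fell below 0.1.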

Regarding `CCC(COC(=O)c1cc(OC)c(OC)c(OC)c1)(c1ccccc1)N(C)C` (stereo unspecified) [Trimebutine], the “growth AUC normalised to DMSO control” value is 1 in the test on P. vulgatus RND KO, 1.01 in the test on P. vulgatus WT, 1 in test [1] and 0.936 in test [2].

As to `C[C@]12C/C(=C/O)C(=O)C[C@@H]1CC[C@@H]1[C@@H]2CC[C@@]2(C)[C@H]1CC[C@]2(C)O` [Oxymetholone], the “growth AUC normalised to DMSO control” value was 0.918 with P. vulgatus RND KO, 1 with P. vulgatus WT, 1.01 in [1] and 0.956 in test [2].

`NCC(O)c1ccc(O)cc1` (stereo unspecified) [Octopamine hydrochloride]: the “growth AUC normalised to DMSO control” value in test [3] is 1.03; in test [4] it was 1; with Shigella flexneri, 0.999; with Vibrio cholerae, 1.01; in [5], 1.02; in the test with P. vulgatus RND KO, 1.02. For the same compound, the “growth AUC normalised to DMSO control” value is 1.03 with P. vulgatus WT, 1 in [1] and 1.03 in test [2].

With `CC[C@@]1([C@@H]2O[C@@H]([C@H]3O[C@@](O)(CO)[C@H](C)C[C@@H]3C)C[C@@H]2C)CC[C@H]([C@]2(C)CC[C@]3(C[C@H](O)[C@@H](C)[C@@H]([C@@H](C)[C@@H](OC)[C@H](C)C(=O)O)O3)O2)O1` [Monensin sodium salt], the “growth AUC normalised to DMSO control” value is 0.261 in the test with P. vulgatus RND KO, 0.305 with P. vulgatus WT, 1 in [1] and 0.856 in [2].

As to `CC(C)(C)NCC(O)c1ccccc1Cl` (stereo unspecified) [Tulobuterol Hydrochloride], the “growth AUC normalised to DMSO control” value was 1.01 with P. vulgatus RND KO, 1 in the test with P. vulgatus WT, 0.995 in test [1] and 0.989 in [2].

As for `Oc1ccc(Cl)cc1Cc1cc(Cl)ccc1O` [Dichlorophen], the “growth AUC normalised to DMSO control” value in the test on P. vulgatus RND KO was 0.641; in the test on P. vulgatus WT, 0.442; in test [1] it was 0.915; in test [2], 0.00799 (active).

Turning to `CC(C)(C)NCC(O)c1cc(Cl)c(N)c(Cl)c1` (stereo unspecified) [Clenbuterol hydrochloride], the “growth AUC normalised to DMSO control” value in test [3] was 0.984; in test [4] it was 0.958; with Shigella flexneri, 0.979; in the test on Vibrio cholerae, 0.992; in test [5] it was 0.993; with P. vulgatus RND KO, 0.981. For the same compound, the “growth AUC normalised to DMSO control” value was 1.01 in the test with P. vulgatus WT, 1 in test [1] and 0.992 in test [2].

With `C[C@]12CC[C@H](O)CC1=CC[C@@H]1[C@@H]2CC[C@]2(C)C(=O)CC[C@@H]12` [Prasterone], the “growth AUC normalised to DMSO control” value in the test on P. vulgatus RND KO is 0.995; in the test on P. vulgatus WT it was 0.994; in test [1], 1.01; in test [2] it was 0.942.

As for `CN1C(=O)CCS(=O)(=O)C1c1ccc(Cl)cc1` (stereo unspecified) [Chlormezanone], the “growth AUC normalised to DMSO control” value is 1.02 in test [3]; 1 in test [4]; 0.992 in the test with Shigella flexneri; 1.01 with Vibrio cholerae; 0.995 in [5]; 1.03 in the test with P. vulgatus RND KO. Besides, the “growth AUC normalised to DMSO control” value with P. vulgatus WT was 1.02; in [1], 1; in test [2] it was 1.

For the origin of these results see the supplement of paper PMC12350171.
